Screening results from PubChem BioAssay.
Compounds with a hit are over-represented: about 12% of the library has one in this group of screens.
Pf growth 48h: inhibits P. falciparum growth in the first generation, 48 h. P. falciparum luciferase growth in erythrocytes, 48 h. Potency, µM (top dose mostly 28.7 µM), for inactives: top-dose activity change, negative = inhibition, actives largely listed as inhibitors. hit rate 5.9% among 310,000; further: on the % scale 0 is the no-effect control and ±100 the full control effect
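First compound was added to culture medium, then infected red cells at 0.1% parasitemia and 2% hematocrit (final). After incubation at 37 C under 5% CO2, luciferase detection reagent was dispensed and light output recorded.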
Sm TGR block: inhibitors of Schistosoma mansoni thioredoxin glutathione reductase | hit rate 3% among 360,000 | Potency, µM (doses to about 114 µM), for inactives: at the top dose activity change, negative = inhibition, hits mostly inhibitors | AID 485364 | purified TGR, DTNB reduction, TNB absorbance 405 nm; further: on the % scale 0 is the no-effect control and ±100 the full control effect; nearly all actives have a fitted effect of over 60% in size
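TGR 20 nM + NADPH 100 uM (dispensed conc.), cpd preinc 15 min RT; start with NADPH (500 uM addition) then DTNB (15 mM addition). Kinetic TNB absorbance, 405 nm filter. Four-parameter Hill fit across titration.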
SARS PLP yeast: inhibitors of SARS-CoV papain-like protease in yeast. S. cerevisiae expressing SARS-CoV PLpro, growth rescue. hit rate 0.19% among 330,000. Potency, µM (highest dose often 32.9 µM), without a hit: at the top dose activity, positive = growth rescue, usual class: activators; calls by dose curve; further: 0% is about no effect; nearly all actives have a fitted effect of over 55% in size
AmpC inh no detg: inhibitors of E. coli AmpC beta-lactamase without detergent; P00811; AmpC nitrocefin hydrolysis, absorbance 480 nm, 0.0001% Triton; Potency, µM (series often up to 57.1 µM), inactives show top-dose activity change, negative = inhibition, most hits filed as inhibitors; hit rate 0.52% among 330,000; AID 485341;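 further: plate controls were no compound for no effect and no enzyme for full effect; nearly all actives have a fitted effect of over 20% in size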
Target sequence (P00811 whole entry, looked up): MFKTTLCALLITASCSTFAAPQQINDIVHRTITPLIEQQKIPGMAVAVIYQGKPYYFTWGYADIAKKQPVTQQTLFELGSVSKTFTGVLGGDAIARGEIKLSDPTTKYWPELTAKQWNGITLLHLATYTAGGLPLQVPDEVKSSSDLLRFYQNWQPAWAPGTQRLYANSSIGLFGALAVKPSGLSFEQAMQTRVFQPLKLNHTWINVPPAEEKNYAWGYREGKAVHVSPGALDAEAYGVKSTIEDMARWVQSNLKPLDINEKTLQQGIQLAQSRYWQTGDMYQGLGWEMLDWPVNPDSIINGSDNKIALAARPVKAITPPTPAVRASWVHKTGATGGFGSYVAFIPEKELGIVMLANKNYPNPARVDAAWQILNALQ
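20 mM phosphate pH 7.0 + 0.01% (detergent screen) or 0.0001% Triton X-100; 5.3 nM AmpC reagent; cpd preinc 15 min RT; nitrocefin (800 uM stock) to start; A480 q20 s × 4 min; Activity was normalised to no-enzyme and no-compound control wells.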
AmpC detergent: blocks E. coli AmpC beta-lactamase in detergent assay. P00811. AID 485294. AmpC hydrolysis of nitrocefin, absorbance 480 nm, 0.01% Triton. hit rate 0.041% among 370,000. Potency, µM (doses to about 114 µM), for inactives: at the highest dose activity change, negative = inhibition, actives largely listed as inhibitors;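 further: 0% = no-compound wells and -100% = no-enzyme wells; nearly all actives have a fitted effect of over 25% in size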
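20 mM phosphate pH 7.0 + 0.01% (detergent screen) or 0.0001% Triton X-100; 5.3 nM AmpC reagent; cpd preinc 15 min RT; nitrocefin (800 uM stock) to start; A480 q20 s × 4 min; Activity was normalised to no-enzyme and no-compound control wells.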
Pf growth 96h: P. falciparum growth inhibition at 96 hour, primary screen for plastid delayed-death inhibitors; Potency, µM (titrated, usually from 28.7 µM), without a hit: at the top dose activity change, negative = inhibition, hits mostly inhibitors; P. falciparum luciferase reporter growth, 96 h; hit rate 6.9% among 320,000; further: on the % scale 0 is the no-effect control and ±100 the full control effect
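Readout is luminescence from an integrated firefly luciferase in P. falciparum. Red cells, 2% hematocrit and 0.05% parasitemia final, were cultured with compound through two parasite generations (96 hours) at 37 C, 5% CO2.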
Numbers without * were called inactive; ? = inconclusive; . = not tested or not shown; [ ] = remark or other dose. Unless noted, the call rests on the fitted dose curve; in most records, active means well fitted curve in the direction sought with a large enough effect; inconclusive means small, poorly fitted or top-dose-only effect, or another doubt; inactive means no such curve, though single readings can be large; an effect the other way counts as inactive or inconclusive. Potency means the concentration at half of the fitted maximal effect.

SMILES | Pf growth 48h | Sm TGR block | SARS PLP yeast | AmpC inh no detg | AmpC detergent | Pf growth 96h
CCOc1ccc(S(=O)(=O)N2CCCCC2)cc1NC(=O)CCc1ccc(OC)cc1 | 13µM* | -11% | 3% | -42% | -7% | 10µM*
Cc1ccccc1-c1ccc(C(=O)Nc2cccc(F)c2)o1 | -16% | ? | -58% | ? | ? | -61%
CCOc1ccc2nc(NC(=O)CS(=O)(=O)c3ccccc3)sc2c1 | 39% | -13% | -14% | -26% | -3% | 5.2µM*
CC(=O)O/N=C1\C(=O)N(Cc2ccc(C)cc2)c2ccccc21 | ? | 16µM* | -7% | -31% | ? | ?
Cc1ccc(C(=O)OCC(=O)N(CCc2ccccc2)Cc2ccccc2)cc1S(=O)(=O)N1CCOCC1 | ? | -1% | -4% | 54% | 2% | ?
O=C(O)CCc1ccc(-c2ccccc2)n1-c1cccc(O)c1 | 16% | 14µM* | 0% | -51% | -8% | 2%
Cc1ccc(/C=C/C(=O)NCc2cccs2)o1 | 19% | 2.8µM* | -1% | -24% | -3% | 74%[5.75 µM]
Cc1csc(-c2cnn(-c3ccccc3)c2NC(=O)c2cccc(C(F)(F)F)c2)n1 | . | -4% | -10% | 172% | -13% | 10µM*
COc1ccc(C(=O)ON=C2C=C(C)C(=O)C(C)=C2)cc1 | 9% | -1% | 0% | -6%[2.29 µM] | 6% | ?
O=C(c1ccccc1Sc1cccc2ccccc12)N1CCOCC1 | 10µM* | 0% | -4% | 91% | -5% | ?
Cc1cc(C)cc(N(CCC#N)C(=O)CSc2ncnc3sccc23)c1 | 12µM* | -4% | -10% | 4% | 0% | ?
O=S(=O)(Nc1ccc(O)c2ccccc12)c1cccs1 | 0% | 20µM* | -11% | -37% | -9% | -17%
CCCNC(=O)CSc1ccc(S(=O)(=O)N2CCCCC2)cn1 | ? | -1% | -3% | -30% | ? | ?
CCc1cc2c(=O)n(Cc3ccco3)c(SCC(=O)NC3CCS(=O)(=O)C3)nc2s1 (centres undefined) | ? | 16µM* | -3% | -8% | -19% | ?
O=C1CC(C(=O)N2CCC(N3CCC(C(=O)NC4CC4)CC3)CC2)c2ccccc21 (centres undefined) | ? | 40µM* | 0% | 38% | -4% | ?
CC(=O)c1ccc(NC(=O)c2cc(-c3ccc4c(c3)OCO4)on2)cc1 | . | 4% | . | . | 22% | .
COc1ccc(NC(=O)CN(C)C(=O)/C=C/c2cn(-c3ccccc3)nc2-c2ccc(F)cc2)cc1 | ? | 3% | 5% | -21% | -1% | ?
COC(=O)c1c(N2C(=O)CC(Sc3ccccc3C(=O)O)C2=O)sc(C)c1C (centres undefined) | ? | 4.5µM* | -6% | 6% | 5% | -23%
O=C(Nc1ccncc1)c1cc(-c2ccccn2)nc2ccccc12 | -12% | -1% | -2% | -28% | -3% | ?
COc1nc(OC/C(N)=N/O)nc(N2CCOCC2)n1 | -7% | 6% | 0% | -9% | ? | 166%
CCc1ccccc1NC(=O)N[C@@H](C)C(=O)OC | 14% | 16% | 4% | -5% | 2% | 3%
O=C(Nc1cccc(NC(=O)c2cccnc2)c1)c1cccnc1 | 8% | -4% | 1% | -12% | -7% | 72%
O=C(CSc1nc2ccc(Nc3nc(N4CCOCC4)nc(N4CCOCC4)n3)cc2s1)N1CCOCC1 | -1% | 5% | 0% | -22% | -8% | -7%
O=C1NC(=S)CN1c1ccccc1 | 3% | -27% | 0% | -32% | -1% | 20%
CCc1nc(NCC2CCCO2)c(C#N)c2c1COC(C)(C)C2 (centres undefined) | ? | 17% | -5% | 18% | -5% | ?
SMILES | Pf growth 48h | Sm TGR block | SARS PLP yeast | AmpC inh no detg | AmpC detergent | Pf growth 96h
Cc1ccccc1-c1noc(-c2ccccc2OCC(=O)Nc2ccccc2[N+](=O)[O-])n1 | . | -2% | . | . | 26% | .
Cc1cc(OC(C)C(=O)NCc2ccncc2)c2c(C)c(C)c(=O)oc2c1 (centres undefined) | -6% | -17% | ? | 16% | -14% | -14%
CN(C)CCCNc1cc(-c2ccccc2)nc2cc(-c3cccc(F)c3)nn12 | ? | 100µM* | -9% | 155% | -5% | -14%
CC(=O)c1ccc(NC(=O)c2c3c(nc4ccccc24)C(=O)N(C2CCCCC2)C3)cc1 | . | 1% | . | . | 0% | .
O=C(Nc1ccc(N2CCN(C(=O)c3cccs3)CC2)cc1)c1ccc(Br)o1 | 12µM* | -11% | -9% | -26% | 0% | ?
CCCCCc1cc(O)c2c(C)cc(=O)oc2c1 | 2.6µM* | -2% | -32% | -28% | -2% | 5%
CCOC(=O)C1=C(O)/C(=C\c2cc(C)n(-c3ccc(F)cc3)c2C)N=C1C | ? | 14µM* | 3% | -35% | ? | 53%
NC(=O)c1ccsc1NC(=O)c1nc(-c2ccccc2)n(-c2ccccc2)n1 | 7.4µM* | -5% | 0% | 4µM* | -8% | 7.4µM*
Cc1cc(C)cc(C(=O)N2CCN(c3ccccn3)CC2)c1 | 6% | 5% | 0% | 6% | 7% | 12µM*
COc1ccc(OC)c2[nH]c(=O)c(CCNC(=O)C(C)C)cc12 | 38% | 0% | 4% | 10µM* | ? | 32%
O=C(Cc1cccs1)N/N=C/C=C/c1ccccc1[N+](=O)[O-] | 49% | -6% | 0% | -22% | -1% | 93%
CCOCCOC(=O)c1ccc2c(c1)N(Cc1ccccc1C#N)C(=O)c1ccccc1S2(=O)=O | . | 6% | . | . | 2% | .
CCN(CC)CCC(=O)Nc1cccc2c1C(=O)c1ccccc1C2=O | -86% | -17% | -3% | 42% | -10% | 10µM*
N#Cc1c(-c2ccc(Cl)cc2)ccnc1N1CCOCC1 | ? | 1% | -9% | 69% | ? | 4.7µM*
COc1ccc(C)cc1NC(=O)CNc1ccccc1CN(C)C1CCCCC1 | 15µM* | 3% | 0% | -24%[11.4 µM] | -15% | 4.7µM*
COC(=O)C1=C(C)N(c2ccc(OC)c(OC)c2)C(=O)/C1=C\c1ccco1 | ? | 16µM* | 0% | 70% | -4% | 7%
Cc1sc2ncn(/N=C/c3ccco3)c(=O)c2c1C | 58% | 13% | -1% | -24% | 3% | 3%
